Experimental data taken from PubChem BioAssay AID504941 (Broad Institute, 2011).
Hit rate of the full screen: of about 1,200 compounds, about 170 (14%) were called active. The rule behind the calls is not given here. Only a sample is shown. Entries with a potency or affinity are not part of this list.

assay: twin-arginine translocation blockade, bacterial reporter – cherry-pick, set 2, plate reader, dose response (AID 504941); settings: E. coli Tat transport reporter; series mostly up to 38 µM

Compound | outcome
O=C(CN(Cc1ccco1)C(=O)c1ccccc1F)Nc1ccccc1C(F)(F)F | inactive
CCc1cccc2c1NC(=O)C2(O)N1CCCC(C)C1 (configuration not stated) | inactive
COc1cccc(C(=O)Nc2cc([N+](=O)[O-])ccc2N2CCN(C)CC2)c1 | inactive
Cc1cccc(NC(=O)CN(c2ccc(F)cc2)S(C)(=O)=O)c1 | inactive
CS(=O)(=O)N(CC(=O)NC1CCCC1)c1cccc(F)c1 | inactive
COC(CN(C)C(=O)C1CCCN(S(=O)(=O)c2ccc3c(c2)oc(=O)n3C)C1)OC (configuration not stated) | inactive
CCOC(=O)c1c(NC(NC(C)=O)C(Cl)(Cl)Cl)sc(C(C)=O)c1C (configuration not stated) | inactive
CC(C)(CO)[C@@H](O)C(=O)NCCC(=O)O | inactive
COc1ccc(-c2nc(C#N)c(NCC3CCCO3)o2)cc1OC (configuration not stated) | inactive
CCNc1nc(OC)nc(Oc2ccc(=O)n(-c3ccccc3)n2)n1 | inactive
CCCCN(CCCC)C(=O)c1cn(CC)c2cc(N3CCN(C)CC3)c(F)cc2c1=O | inactive
CC(=O)Nc1cccc(-c2csc(Nc3cc(C)ccn3)n2)c1 | inactive
CC(C)(C)CC(=O)Nc1ccc(Nc2ccccc2)cc1 | inactive
Nc1ccc(S(=O)(=O)N2CCCc3ccccc32)cc1 | inactive
NC(=O)c1c(NC(=O)C(=O)N2CCOCC2)sc2c1CCC2 | inactive
NC(=O)NC(=O)CSc1nc2sc(-c3ccccc3)cc2c(=O)n1-c1ccccc1 | inactive
CCn1c(CCn2c3ccccc3c3ccccc32)n[nH]c1=S | inactive
CCc1ccc(NC(=O)Nc2cc(C(=O)NCC3CCCO3)ccc2N2CC3CC(C2)c2cccc(=O)n2C3)cc1 (configuration not stated) | inactive
CCCN=C1N(CC)C[C@@H]2[C@@H]3C(=O)N(C)C(=O)[C@@H]3[C@](Cc3ccccc3)(C(=O)OC)N12 | inactive
CC(NC(=O)Nc1nccs1)(C(F)(F)F)C(F)(F)F | inactive
COc1ccc(C2C(C#N)=C(N)Oc3c2sc2nc(C)cc(C)c32)cc1 (configuration not stated) | inactive
COc1cc2c(cc1NC(=O)COC(=O)[C@@H](NC(=O)c1ccccc1)C(C)C)oc1ccccc12 | inactive
Cc1cccc2c1cnn2C(=O)CCC(=O)N1CC(C)CC(C)C1 (configuration not stated) | inactive

Compound | outcome
CC(SCC(=O)Nc1ccc(F)cc1)c1nc2ccccc2c(=O)[nH]1 (configuration not stated) | inactive
O=C(c1ccco1)N1CCN(C(=O)c2ccc(CS(=O)c3ccc(F)cc3)o2)CC1 (configuration not stated) | inactive
Cc1nn2c(COc3ccc(NC(=O)c4ccccc4Cl)cc3)nnc2c2ccccc12 | inactive
O=C(O)c1ccc(N/N=C/c2ccc(-c3ccccc3)cc2)cc1 | inactive
COc1cccc(CN(C(=O)Cc2c[nH]c3ccccc23)C(C(=O)NC2CCCCC2)c2ccc(C)o2)c1 (configuration not stated) | inactive
CCc1cccc(CC)c1NC(=S)NCC(c1cccnc1)N(C)C (configuration not stated) | inactive
COc1ccc(-c2ccc(-c3noc(-c4ccccc4OC)n3)c(OC)n2)cc1 | inactive
N#Cc1cccc(C(=O)OCC(=O)NCc2ccco2)c1 | inactive
CCOc1ccc(NC(=O)c2ccc(NC(=O)c3cn4c5c(c(N6CCN(C)CC6)c(F)cc5c3=O)OCC4C)cc2)cc1 (configuration not stated) | inactive
O=C(c1ccco1)N1CCCC(c2nc3c(nnn3Cc3ccc(F)cc3)c(=O)[nH]2)C1 (configuration not stated) | inactive
CCOC(=O)N1CCC(N(CCN(C)C)C(=S)Nc2ccc(Oc3ccccc3)cc2)CC1 | inactive
Cc1noc(NS(=O)(=O)c2ccc(NC(=O)c3ccoc3C)cc2)c1C | inactive
C=CCOc1ccccc1CN1CCC(n2nccc2NC(=O)C2CC2)CC1 | inactive
O=C(CSc1nccn1Cc1ccccc1)NC1CCCC1 | inactive
O=C(NNC(=S)Nc1cccc(Cl)c1)c1ccccc1OC(F)F | inactive
COc1ccc(C2CC(=O)Nc3n[nH]c(-c4ccccc4)c32)cc1OC (configuration not stated) | inactive
CCc1ccc(N2CC(C(=O)N3CCN(c4ccccn4)CC3)CC2=O)cc1 (configuration not stated) | inactive
COc1ccc(-c2nnc(Nc3ccc(CC(N)=O)cc3)c3ccccc23)cc1 | inactive
CCC(=O)NC(c1ccccc1Cl)c1c(O)ccc2ccccc12 (configuration not stated) | inactive
Cc1cc(C)n(CCCNC(=O)COc2ccc([N+](=O)[O-])cc2)n1 | inactive
COc1ccccc1NS(=O)(=O)c1cc(NC(C)=O)ccc1N1CCCCC1 | inactive
CCn1c2ccc(C)cc2c2nnc(SCCN3CCOCC3)nc21 | inactive
COC(=O)c1ccc(NC(=O)N2CCC(O)(c3cccnc3)CC2)cc1 | inactive

Compound | outcome
Cc1ccc(/C=C2/C(=N)N3N=C(CC(=O)N4CCCC4)SC3=NC2=O)o1 | inactive
COC(=O)c1c(NC(=O)CCN2CCOCC2)sc2c1CCCC2 | inactive
COc1ccc(CCN=C(N)NS(=O)(=O)c2cccs2)cc1 | inactive
COc1cccc(NC(=O)Nc2cnccn2)c1 | inactive
COc1cc(SC)ccc1C(=O)OCC(=O)NC(=O)NC(C)C | inactive
O=C(N/C(=C/c1cccc([N+](=O)[O-])c1)C(=O)N1CCOCC1)c1ccc(Br)cc1 | inactive
Cn1cccc1CNCC(O)c1ccccc1 (configuration not stated) | inactive
CC(Sc1nnc(-c2ccccc2F)n1C1CC1)C(=O)NCc1ccco1 (configuration not stated) | inactive
CC1CCN(c2ccc(C(=O)NCc3ccco3)cc2[N+](=O)[O-])CC1 | inactive
N#Cc1cccc(Nc2c3c(nc4ccccc24)CCCC3)c1 | inactive
O=S(=O)(c1cc(Cl)cc(Cl)c1O)N1CCC2(CC1)OCCO2 | inactive
CCS(=O)(=O)c1ccc(NC(=O)c2ccccc2Cl)c(O)c1 | inactive
CS(=O)(=O)c1ccc(Cl)c(NC(=O)COC(=O)CCc2c[nH]c3ccccc23)c1 | inactive
Nc1ccn(CC(=O)N2CCN(c3ccccn3)CC2)c(=O)n1 | inactive
NC(=O)c1ncn([C@@H]2O[C@H](CNCc3cccn3-c3ccncc3)[C@@H](O)[C@H]2O)n1 | inactive
O=C(NCc1ccc2c(c1)OCO2)c1c(O)c2cccc3c2n(c1=O)CCC3 | inactive
Cc1nc(NC(=O)c2ccco2)sc1-c1csc(Nc2ccc(Cl)cc2)n1 | inactive
Cc1ccc(SCc2noc(C(=O)NC(C)C)c2C(=O)O)cc1C | inactive
CCCCNC(=O)NNC(=O)c1ccc(F)cc1 | inactive
O=C(O)C1C(=O)NCC1c1ccccc1 (configuration not stated) | inactive
Cc1ccc(C(=O)N/C(=C\c2cn(S(=O)(=O)N(C)C)c3ccccc23)C(=O)NCCCN2CCOCC2)cc1 | inactive
